Measurements: ChEMBL document CHEMBL1961873, “Compounds: GSK PKIS; Assays: Nanosyn kinase panel” (2012)

Assays:
[1] = target: SRSF protein kinase 1 (Homo sapiens) (UniProt Q96SB4); conditions: at 0.1 µM
[2] = target: SRSF protein kinase 1 (Homo sapiens) (UniProt Q96SB4); conditions: at 1 µM
[3] = target: Phosphatidylinositol 4,5-bisphosphate 3-kinase catalytic subunit alpha isoform (Homo sapiens) (UniProt P42336); conditions: at 0.1 µM
[4] = target: Phosphatidylinositol 4,5-bisphosphate 3-kinase catalytic subunit alpha isoform (Homo sapiens) (UniProt P42336); conditions: at 1 µM
[5] = target: T1, Phosphatidylinositol 4,5-bisphosphate 3-kinase catalytic subunit delta isoform (Homo sapiens) (UniProt O00329); conditions: at 0.1 µM
T1 sequence (whole entry): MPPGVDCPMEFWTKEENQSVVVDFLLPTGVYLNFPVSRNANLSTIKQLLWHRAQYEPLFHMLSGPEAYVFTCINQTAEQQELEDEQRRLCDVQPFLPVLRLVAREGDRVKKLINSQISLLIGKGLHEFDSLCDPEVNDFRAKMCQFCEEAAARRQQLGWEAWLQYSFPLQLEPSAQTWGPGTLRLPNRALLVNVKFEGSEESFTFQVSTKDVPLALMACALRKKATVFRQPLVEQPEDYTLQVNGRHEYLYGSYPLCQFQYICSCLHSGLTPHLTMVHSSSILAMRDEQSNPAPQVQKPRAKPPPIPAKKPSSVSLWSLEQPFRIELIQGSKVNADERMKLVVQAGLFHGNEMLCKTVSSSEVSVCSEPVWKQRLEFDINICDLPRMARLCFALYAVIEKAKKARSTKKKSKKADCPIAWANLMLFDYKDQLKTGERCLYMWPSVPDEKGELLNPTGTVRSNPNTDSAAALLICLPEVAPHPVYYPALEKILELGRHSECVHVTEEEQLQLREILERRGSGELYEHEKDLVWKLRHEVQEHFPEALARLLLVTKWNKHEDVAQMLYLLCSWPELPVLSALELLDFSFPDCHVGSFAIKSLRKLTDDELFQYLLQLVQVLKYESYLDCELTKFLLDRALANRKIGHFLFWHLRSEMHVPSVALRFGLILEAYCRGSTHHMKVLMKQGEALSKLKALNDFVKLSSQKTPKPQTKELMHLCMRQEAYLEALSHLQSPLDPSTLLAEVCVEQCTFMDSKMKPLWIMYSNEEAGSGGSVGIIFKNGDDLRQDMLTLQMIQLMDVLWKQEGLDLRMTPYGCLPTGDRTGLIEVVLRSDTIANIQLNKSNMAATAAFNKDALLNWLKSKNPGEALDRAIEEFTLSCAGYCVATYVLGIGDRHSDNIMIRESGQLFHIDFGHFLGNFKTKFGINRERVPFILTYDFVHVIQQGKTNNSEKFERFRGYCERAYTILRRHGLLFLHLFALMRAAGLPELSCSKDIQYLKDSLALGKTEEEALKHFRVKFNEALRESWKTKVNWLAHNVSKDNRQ

[6] = target: T1, Phosphatidylinositol 4,5-bisphosphate 3-kinase catalytic subunit delta isoform (Homo sapiens); conditions: at 1 µM
[7] = target: Phosphatidylinositol 4-kinase beta (Homo sapiens) (UniProt Q9UBF8); conditions: at 0.1 µM
[8] = target: Phosphatidylinositol 4-kinase beta (Homo sapiens) (UniProt Q9UBF8); conditions: at 1 µM
[9] = target: Sphingosine kinase 1 (Homo sapiens) (UniProt Q9NYA1); conditions: at 0.1 µM
[10] = target: Sphingosine kinase 1 (Homo sapiens) (UniProt Q9NYA1); conditions: at 1 µM
[11] = target: T2, Sphingosine kinase 2 (Homo sapiens) (UniProt Q9NRA0); conditions: at 0.1 µM
T2 sequence (whole entry): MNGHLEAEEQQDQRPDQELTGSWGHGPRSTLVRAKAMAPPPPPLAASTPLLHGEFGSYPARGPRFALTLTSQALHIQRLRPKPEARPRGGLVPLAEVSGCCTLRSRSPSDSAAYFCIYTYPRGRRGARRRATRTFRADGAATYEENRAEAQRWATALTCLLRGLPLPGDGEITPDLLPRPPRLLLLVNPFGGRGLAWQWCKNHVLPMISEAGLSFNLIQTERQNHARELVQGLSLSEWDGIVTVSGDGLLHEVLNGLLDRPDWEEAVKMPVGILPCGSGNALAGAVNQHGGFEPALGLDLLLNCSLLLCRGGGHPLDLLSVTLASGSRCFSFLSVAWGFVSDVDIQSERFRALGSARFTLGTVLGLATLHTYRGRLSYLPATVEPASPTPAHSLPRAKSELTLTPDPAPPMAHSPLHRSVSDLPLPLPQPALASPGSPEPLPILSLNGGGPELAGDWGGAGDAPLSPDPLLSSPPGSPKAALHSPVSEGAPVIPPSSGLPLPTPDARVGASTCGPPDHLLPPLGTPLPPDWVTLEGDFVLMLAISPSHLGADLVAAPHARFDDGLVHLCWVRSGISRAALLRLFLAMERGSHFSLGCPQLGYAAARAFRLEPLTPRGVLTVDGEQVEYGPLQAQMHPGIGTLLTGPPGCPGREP

[12] = target: T2, Sphingosine kinase 2 (Homo sapiens); conditions: at 1 µM
[13] = target: Casein kinase II subunit alpha (Homo sapiens) (UniProt P68400); conditions: at 0.1 µM
[14] = target: Casein kinase II subunit alpha (Homo sapiens) (UniProt P68400); conditions: at 1 µM
[15] = target: T3, Inhibitor of nuclear factor kappa-B kinase subunit alpha (Homo sapiens) (UniProt O15111); conditions: at 0.1 µM
T3 sequence (whole entry): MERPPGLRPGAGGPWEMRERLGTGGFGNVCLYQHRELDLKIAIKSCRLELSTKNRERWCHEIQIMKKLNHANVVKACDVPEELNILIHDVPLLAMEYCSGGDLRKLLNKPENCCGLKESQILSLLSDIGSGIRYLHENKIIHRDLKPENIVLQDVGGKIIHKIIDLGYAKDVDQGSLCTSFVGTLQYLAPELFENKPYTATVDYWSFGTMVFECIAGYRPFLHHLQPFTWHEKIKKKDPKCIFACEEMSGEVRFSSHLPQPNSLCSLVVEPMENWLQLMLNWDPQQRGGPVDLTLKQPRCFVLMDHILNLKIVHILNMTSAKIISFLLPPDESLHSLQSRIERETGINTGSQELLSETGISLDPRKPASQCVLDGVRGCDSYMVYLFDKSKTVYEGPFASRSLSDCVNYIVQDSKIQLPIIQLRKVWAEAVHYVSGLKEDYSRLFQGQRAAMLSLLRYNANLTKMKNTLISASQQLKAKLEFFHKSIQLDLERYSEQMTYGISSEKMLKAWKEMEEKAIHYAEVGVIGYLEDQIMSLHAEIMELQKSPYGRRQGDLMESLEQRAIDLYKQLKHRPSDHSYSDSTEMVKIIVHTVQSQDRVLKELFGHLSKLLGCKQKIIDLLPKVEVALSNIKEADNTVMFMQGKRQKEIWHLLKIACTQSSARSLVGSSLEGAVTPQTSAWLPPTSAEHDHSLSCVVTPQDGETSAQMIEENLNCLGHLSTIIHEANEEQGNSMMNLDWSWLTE

[16] = target: T3, Inhibitor of nuclear factor kappa-B kinase subunit alpha (Homo sapiens); conditions: at 1 µM
[17] = target: T4, Inhibitor of nuclear factor kappa-B kinase subunit beta (Homo sapiens) (UniProt O14920); conditions: at 0.1 µM
T4 sequence (whole entry): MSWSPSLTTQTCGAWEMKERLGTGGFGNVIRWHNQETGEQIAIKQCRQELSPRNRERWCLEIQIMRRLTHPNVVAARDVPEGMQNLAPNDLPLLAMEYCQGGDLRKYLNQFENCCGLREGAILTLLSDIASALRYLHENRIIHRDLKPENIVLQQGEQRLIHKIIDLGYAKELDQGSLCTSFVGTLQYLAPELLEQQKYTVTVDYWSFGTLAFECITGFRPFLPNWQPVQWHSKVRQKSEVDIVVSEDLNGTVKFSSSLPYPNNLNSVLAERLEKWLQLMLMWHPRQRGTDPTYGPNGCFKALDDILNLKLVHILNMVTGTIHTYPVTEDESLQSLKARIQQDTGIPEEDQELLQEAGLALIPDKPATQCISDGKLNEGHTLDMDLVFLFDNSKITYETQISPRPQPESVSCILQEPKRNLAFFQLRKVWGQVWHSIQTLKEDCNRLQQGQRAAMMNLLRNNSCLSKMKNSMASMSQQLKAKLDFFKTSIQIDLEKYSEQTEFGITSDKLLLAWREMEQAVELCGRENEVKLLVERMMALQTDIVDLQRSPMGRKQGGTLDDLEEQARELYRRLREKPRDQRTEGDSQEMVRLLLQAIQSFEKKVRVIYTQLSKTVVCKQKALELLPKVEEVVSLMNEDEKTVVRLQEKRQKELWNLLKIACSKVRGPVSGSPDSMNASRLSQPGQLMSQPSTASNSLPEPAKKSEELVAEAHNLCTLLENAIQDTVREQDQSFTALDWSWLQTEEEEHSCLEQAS

[18] = target: T4, Inhibitor of nuclear factor kappa-B kinase subunit beta (Homo sapiens); conditions: at 1 µM
[19] = target: T5, Inhibitor of nuclear factor kappa-B kinase subunit epsilon (Homo sapiens) (UniProt Q14164); conditions: at 0.1 µM;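 further: mean inhibition of IKKε reported, from the GSK PKIS dataset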
T5 sequence (whole entry): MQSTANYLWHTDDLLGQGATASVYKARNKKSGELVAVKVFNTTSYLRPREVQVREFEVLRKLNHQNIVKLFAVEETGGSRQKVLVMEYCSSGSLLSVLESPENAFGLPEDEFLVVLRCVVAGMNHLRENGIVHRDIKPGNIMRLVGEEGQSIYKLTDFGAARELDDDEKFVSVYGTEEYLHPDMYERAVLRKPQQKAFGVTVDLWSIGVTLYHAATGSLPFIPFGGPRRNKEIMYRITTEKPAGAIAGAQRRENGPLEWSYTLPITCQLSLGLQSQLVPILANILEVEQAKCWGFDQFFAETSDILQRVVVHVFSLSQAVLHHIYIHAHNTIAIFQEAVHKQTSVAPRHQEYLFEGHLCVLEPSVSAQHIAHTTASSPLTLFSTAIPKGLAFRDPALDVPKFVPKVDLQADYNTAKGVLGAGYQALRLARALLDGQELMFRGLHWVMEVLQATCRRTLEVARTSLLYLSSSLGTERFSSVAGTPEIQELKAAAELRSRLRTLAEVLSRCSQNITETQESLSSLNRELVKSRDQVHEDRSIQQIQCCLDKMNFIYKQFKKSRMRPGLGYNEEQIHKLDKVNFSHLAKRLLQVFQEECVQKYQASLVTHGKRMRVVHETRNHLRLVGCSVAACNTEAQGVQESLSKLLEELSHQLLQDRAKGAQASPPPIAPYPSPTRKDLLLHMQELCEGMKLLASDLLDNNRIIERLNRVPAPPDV

[20] = target: T6, Mitogen-activated protein kinase 12 (Homo sapiens) (UniProt P53778); conditions: at 1 µM;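 further: values are averaged p38gamma kinase inhibition readings, compounds tested at 1 µM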
T6 sequence (whole entry): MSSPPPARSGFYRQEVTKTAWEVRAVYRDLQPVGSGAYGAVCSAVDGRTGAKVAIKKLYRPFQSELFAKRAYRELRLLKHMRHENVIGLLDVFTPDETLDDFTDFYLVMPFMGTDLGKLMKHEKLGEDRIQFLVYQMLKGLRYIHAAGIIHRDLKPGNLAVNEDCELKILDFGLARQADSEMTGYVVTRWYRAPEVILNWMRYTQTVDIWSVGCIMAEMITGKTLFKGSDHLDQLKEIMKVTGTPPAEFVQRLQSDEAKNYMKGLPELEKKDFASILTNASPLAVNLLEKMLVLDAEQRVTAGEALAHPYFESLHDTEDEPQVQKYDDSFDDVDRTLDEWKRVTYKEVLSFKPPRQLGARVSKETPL

Sequence of Casein kinase II subunit alpha (Homo sapiens) (P68400 whole entry, looked up): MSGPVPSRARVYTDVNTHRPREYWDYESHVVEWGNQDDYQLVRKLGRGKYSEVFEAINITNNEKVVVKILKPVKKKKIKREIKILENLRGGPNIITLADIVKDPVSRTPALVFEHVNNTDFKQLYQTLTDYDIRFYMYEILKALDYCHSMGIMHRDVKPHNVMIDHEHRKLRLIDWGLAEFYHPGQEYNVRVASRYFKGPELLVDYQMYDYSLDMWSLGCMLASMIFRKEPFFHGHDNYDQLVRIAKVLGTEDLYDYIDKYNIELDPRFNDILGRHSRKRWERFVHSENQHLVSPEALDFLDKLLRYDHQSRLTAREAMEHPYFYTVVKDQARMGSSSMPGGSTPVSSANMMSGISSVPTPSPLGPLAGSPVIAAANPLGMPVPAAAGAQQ
Sequence of Phosphatidylinositol 4,5-bisphosphate 3-kinase catalytic subunit alpha isoform (Homo sapiens) (P42336 whole entry, canonical isoform): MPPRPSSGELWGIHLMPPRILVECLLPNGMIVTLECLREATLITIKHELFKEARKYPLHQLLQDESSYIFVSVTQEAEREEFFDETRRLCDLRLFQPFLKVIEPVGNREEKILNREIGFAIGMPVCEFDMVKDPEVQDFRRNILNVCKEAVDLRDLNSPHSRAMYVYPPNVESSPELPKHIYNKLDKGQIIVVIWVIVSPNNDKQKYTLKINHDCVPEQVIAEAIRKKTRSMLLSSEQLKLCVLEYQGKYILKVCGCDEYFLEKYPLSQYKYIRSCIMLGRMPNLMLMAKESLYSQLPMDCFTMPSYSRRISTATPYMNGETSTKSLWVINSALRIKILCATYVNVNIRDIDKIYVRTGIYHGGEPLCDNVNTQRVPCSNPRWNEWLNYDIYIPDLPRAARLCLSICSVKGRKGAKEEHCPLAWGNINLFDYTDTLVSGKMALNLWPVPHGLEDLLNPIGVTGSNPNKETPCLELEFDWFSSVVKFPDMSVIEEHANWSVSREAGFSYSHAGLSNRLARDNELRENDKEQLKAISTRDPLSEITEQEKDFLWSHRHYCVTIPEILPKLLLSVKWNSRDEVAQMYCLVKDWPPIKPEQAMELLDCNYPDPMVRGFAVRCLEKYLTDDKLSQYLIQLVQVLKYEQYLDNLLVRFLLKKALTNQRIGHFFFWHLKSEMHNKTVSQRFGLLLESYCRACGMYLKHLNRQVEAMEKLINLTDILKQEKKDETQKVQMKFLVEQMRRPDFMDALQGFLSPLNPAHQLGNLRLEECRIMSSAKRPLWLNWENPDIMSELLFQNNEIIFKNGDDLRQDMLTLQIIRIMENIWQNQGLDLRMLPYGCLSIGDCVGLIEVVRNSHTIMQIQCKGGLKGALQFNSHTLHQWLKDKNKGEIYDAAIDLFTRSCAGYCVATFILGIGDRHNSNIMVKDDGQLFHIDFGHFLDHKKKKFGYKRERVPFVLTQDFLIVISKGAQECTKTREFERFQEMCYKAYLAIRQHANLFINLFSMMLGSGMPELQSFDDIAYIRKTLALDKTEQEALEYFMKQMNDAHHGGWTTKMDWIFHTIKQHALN
Sequence of Phosphatidylinositol 4-kinase beta (Homo sapiens) (Q9UBF8 2-816 limits assumed): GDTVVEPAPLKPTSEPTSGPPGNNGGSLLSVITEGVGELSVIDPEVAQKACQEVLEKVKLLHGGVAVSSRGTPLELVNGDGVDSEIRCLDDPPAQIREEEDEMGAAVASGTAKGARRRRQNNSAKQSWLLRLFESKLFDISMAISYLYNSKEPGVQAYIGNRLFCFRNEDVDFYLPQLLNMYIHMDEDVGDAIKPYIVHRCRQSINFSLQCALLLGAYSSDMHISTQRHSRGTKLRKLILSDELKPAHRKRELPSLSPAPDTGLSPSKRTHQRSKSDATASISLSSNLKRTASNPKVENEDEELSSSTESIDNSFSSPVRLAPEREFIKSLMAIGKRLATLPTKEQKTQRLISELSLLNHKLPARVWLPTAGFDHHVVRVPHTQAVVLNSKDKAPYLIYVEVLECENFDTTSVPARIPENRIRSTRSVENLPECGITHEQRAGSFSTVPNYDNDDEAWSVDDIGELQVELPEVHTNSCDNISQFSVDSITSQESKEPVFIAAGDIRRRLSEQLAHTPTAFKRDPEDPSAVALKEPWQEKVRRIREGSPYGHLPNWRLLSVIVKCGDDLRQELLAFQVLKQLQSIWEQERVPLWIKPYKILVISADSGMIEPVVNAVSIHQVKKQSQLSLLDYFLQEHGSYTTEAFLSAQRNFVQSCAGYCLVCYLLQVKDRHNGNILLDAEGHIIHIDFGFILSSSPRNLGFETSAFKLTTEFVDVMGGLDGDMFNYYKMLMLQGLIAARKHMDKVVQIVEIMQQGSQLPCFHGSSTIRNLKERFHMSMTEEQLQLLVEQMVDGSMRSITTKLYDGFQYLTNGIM
Sequence of SRSF protein kinase 1 (Homo sapiens) (Q96SB4 whole entry, canonical isoform): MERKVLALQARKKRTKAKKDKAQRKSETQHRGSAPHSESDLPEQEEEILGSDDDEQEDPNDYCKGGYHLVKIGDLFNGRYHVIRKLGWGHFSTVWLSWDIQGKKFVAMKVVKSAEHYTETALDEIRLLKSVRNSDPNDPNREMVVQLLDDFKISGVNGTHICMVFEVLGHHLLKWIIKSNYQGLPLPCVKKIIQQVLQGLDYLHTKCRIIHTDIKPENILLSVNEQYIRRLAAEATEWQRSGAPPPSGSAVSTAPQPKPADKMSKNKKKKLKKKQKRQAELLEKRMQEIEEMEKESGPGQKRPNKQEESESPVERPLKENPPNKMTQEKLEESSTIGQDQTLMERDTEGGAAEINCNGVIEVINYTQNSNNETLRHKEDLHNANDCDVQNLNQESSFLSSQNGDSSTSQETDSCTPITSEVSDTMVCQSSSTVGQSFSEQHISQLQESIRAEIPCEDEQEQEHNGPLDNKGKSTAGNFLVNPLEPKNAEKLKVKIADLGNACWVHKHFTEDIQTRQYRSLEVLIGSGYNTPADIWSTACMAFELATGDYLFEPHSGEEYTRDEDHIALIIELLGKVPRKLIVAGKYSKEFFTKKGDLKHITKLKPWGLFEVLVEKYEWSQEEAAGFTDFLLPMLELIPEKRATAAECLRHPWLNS
Sequence of Sphingosine kinase 1 (Homo sapiens) (Q9NYA1 whole entry): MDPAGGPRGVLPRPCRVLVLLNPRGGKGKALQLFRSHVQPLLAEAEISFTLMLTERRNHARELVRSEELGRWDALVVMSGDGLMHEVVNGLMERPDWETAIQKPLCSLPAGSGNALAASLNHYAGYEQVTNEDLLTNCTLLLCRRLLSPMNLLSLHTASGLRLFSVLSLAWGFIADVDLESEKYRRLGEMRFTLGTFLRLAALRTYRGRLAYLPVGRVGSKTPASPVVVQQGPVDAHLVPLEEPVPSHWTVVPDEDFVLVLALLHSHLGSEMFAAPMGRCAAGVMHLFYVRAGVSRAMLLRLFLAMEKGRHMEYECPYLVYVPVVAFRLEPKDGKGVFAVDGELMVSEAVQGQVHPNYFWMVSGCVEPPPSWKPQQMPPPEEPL

Work on `NC(=O)Cc1ccccc1Oc1nccc(-c2c(-c3ccc(F)cc3)ncn2C2CCNCC2)n1` yielded an inhibition [1] of -2.64%, an inhibition [2] of -4.17% and an inhibition [3] of 1.29%. It also gave an inhibition [4] of 3.49%, an inhibition [5] of 2.67% and an inhibition [6] of 2.58%. The inhibition [7] was -0.45%, the inhibition [8] was 3.25% and the inhibition [9] was -2.17%. It also gave an inhibition [10] of -2.09%, an inhibition [11] of 0.16% and an inhibition [12] of 0.42%. The inhibition [13] was 1.72%, the inhibition [14] was 2.63% and the inhibition [15] was 8.64%. The inhibition [16] was 0.14%, the inhibition [17] was 4.37% and the inhibition [18] was 3.54%. It also gave an inhibition [19] of 2.28%.
`COc1cccc(/C=N/Nc2ncnc3c2cnn3-c2cccc(OC)c2)c1` gave an inhibition [20] of 4.21%, an inhibition [1] of -3.08% and an inhibition [2] of -2.5%. The inhibition [3] was 4.36%, the inhibition [4] was 1.65% and the inhibition [5] was 0.9%. The inhibition [6] was 1.58%, the inhibition [7] was 3.72% and the inhibition [8] was 2.27%. The inhibition [9] was 2.07%, the inhibition [10] was 0.34% and the inhibition [11] was -0.71%. For the same compound, the inhibition [12] was -0.63%, the inhibition [13] was 5.99% and the inhibition [14] was 3.05%. The inhibition [15] was 7.48%, the inhibition [16] was -3.48% and the inhibition [17] was 6.4%. For the same compound, the inhibition [18] was 6% and the inhibition [19] was 4.37%.
For `COc1ccc2cc(-c3c(-c4ccncc4)nc(-c4ccc(S(C)(=O)=O)cc4C)n3C)ccc2c1`, the inhibition [20] was 3.33%, the inhibition [1] was -2.04% and the inhibition [2] was -2.87%. It also gave an inhibition [3] of 3.62%, an inhibition [4] of 3.55% and an inhibition [5] of 1.31%. For the same compound, the inhibition [6] was 1.59%, the inhibition [8] was 0.34% and the inhibition [9] was 2.55%. It also gave an inhibition [10] of -0.37%, an inhibition [11] of -0.27% and an inhibition [12] of 4.01%. The inhibition [13] was 3.63%, the inhibition [14] was 4.57% and the inhibition [15] was -0.1%. It also gave an inhibition [16] of 3.23%, an inhibition [17] of 6.82% and an inhibition [18] of 7.83%. It also gave an inhibition [19] of 6.25%.
Work on `C[C@@H](Oc1cc(-n2cnc3ccc(OCC4CCN(C)CC4)cc32)sc1C(N)=O)c1ccccc1Cl` yielded an inhibition [20] of 6.25%, an inhibition [1] of -2.59% and an inhibition [2] of -1.67%. For the same compound, the inhibition [3] was 8.19%, the inhibition [4] was 27.3% and the inhibition [5] was 15.6%. The inhibition [6] was 74.6%, the inhibition [7] was -6.34% and the inhibition [9] was 1.45%. The inhibition [10] was 1.57%, the inhibition [12] was -0.12% and the inhibition [13] was 6.48%. The inhibition [14] was 19.4%, the inhibition [15] was 5.03% and the inhibition [16] was 1.69%. For the same compound, the inhibition [17] was 1.98%, the inhibition [18] was 3.37% and the inhibition [19] was 2.73%.
